In ChEMBL document CHEMBL3988442, “University of Dundee, Small-Polar-MMV Screening Library” (2021):
Hit rate of the full screen: of about 53,000 compounds, about 900 (1.7%) showed an effect of 50% or more. This is one part of a sample in which strong results are shown more often than they occur.

What follows are compounds tested on Mycobacterium tuberculosis (assay: Cornell - Phenotypic assay to identify agents that inhibit growth of Mycobacterium tuberculosis). Settings: 10 mM as filed; unlikely as a test dose.
Assay type: functional
Parameters: scale not given: direction of the effect not stated beside the values

Compound	Percent Effect [%]
CC(CO)NC(=O)c1ccc(NCc2ccc(F)c(F)c2)cc1 (stereo not drawn)	4.78
O=C(Nc1ccccc1OCCc1ccccn1)NC1CCOCC1	-20.67
COCCc1noc(CNC(C)(CO)C2CCCCC2)n1 (stereo not drawn)	19.83
CCCn1nccc1C(=O)Nc1ncc(C)s1	29.79
CCC(C(=O)N(C)C)n1ccc2ncccc2c1=O (stereo not drawn)	6.503
CC(C)CC(=O)Nc1ccc(Oc2ccsc2C(=O)O)cc1	38.91
CCOc1ccccc1-c1cc(N)[nH]n1.Cl	108.1
CCC(O)Cn1nc(-c2ccc(C(=O)O)cc2)cc1-c1cccc(F)c1 (stereo not drawn)	-3.821
Cc1nn(C)c(C)c1CC(=O)N1CCCC(CNS(C)(=O)=O)C1 (stereo not drawn)	-13.44
CN(C)Cc1cnc(C2CN(C(=O)c3ccccc3Cl)CCO2)[nH]1 (stereo not drawn)	-0.6177
CN(C)CCNC(=O)CC1CCN(c2cccnn2)CC1	8.308
O=C(Cc1cccs1)NCc1ccnc(C2CCCOC2)n1 (stereo not drawn)	6.218
Cc1cc(-c2cnc(NC3CCCC3)nc2-c2ccoc2C)on1	18.15
Cc1cn2c(n1)CCC(NC(=O)Cn1cncn1)C2 (stereo not drawn)	-12.63
Cc1cccc(CNC(Cc2ccsc2)c2nc(C)c(C)s2)n1.Cl (stereo not drawn)	47.96
Cc1cc(N(C)CC2COc3ccccc3O2)nc(N)n1 (stereo not drawn)	18.45
CN(Cc1ccncn1)c1nccc(CCC(F)(F)F)n1	-20.7
CCOc1cccc2c1OCC(C(=O)NS(=O)(=O)c1ccc(Cl)s1)=C2	9.699
CCS(=O)(=O)NCCNc1cc(-n2cccc2)ncn1	13.54
O=C(C1CCCC1)N1CCCC1c1nnc2n1CCCCC2 (stereo not drawn)	-1.073
c1cnc(Nc2ccc(C3CCCCN3Cc3ccncc3)cn2)nc1 (stereo not drawn)	63.94
Cc1csc(CNc2nc3c(s2)c(C)nn3C)n1	21.44
CC[C@@H]1N(Cc2ccsc2)CCC[C@]12CCC(=O)N2C.O=C(O)C(F)(F)F	2.508
COCCCN(C)c1nc(-c2ccncc2)nc(C)c1C	79.79
CSCC[C@@H]1CN2CCC[C@H]2CN1Cc1cn(C)nc1C	-32.61
CNc1nc2c(s1)C(c1ccc(F)cc1Cl)CC(=O)N2 (stereo not drawn)	32.27

Compound	Percent Effect [%]
CNC(=O)COc1ccc(CNCc2c(C)nn(C)c2N(C)C)cc1	-6.953
O=C(c1cnco1)N1CCC(Cc2cnc3ccccc3c2)CC1	64.83
Cc1ccc(S(=O)(=O)c2ncccc2CN2CCCC2)cc1	-5.255
CC1=C(C(=O)N2CCOC(Cc3cccc(C(F)(F)F)c3)C2)OCCO1 (stereo not drawn)	22.58
COC(=O)c1ccc(N2CCC(C(O)c3ccccc3)CC2)nn1 (stereo not drawn)	106
CCN(Cc1ccncc1)CC1(O)CCN(C(=O)c2cnn(C)c2)C1 (stereo not drawn)	-5.524
Cc1cccc(NC2CCN(C(=O)Nc3cn[nH]c3)CC2)n1	5.834
COC1(CNC(=O)CCCc2ccccc2)CCSC1 (stereo not drawn)	-5.448
CC(CNC(=O)Nc1ccc(F)cc1-n1cccc1)N1CCOCC1 (stereo not drawn)	31.56
OCCN1CCC(c2csc(Nc3cnccn3)n2)CC1	-21.31
O=C(NCC(O)c1ccccc1)Nc1cccs1 (stereo not drawn)	59.31
CNC(=O)N1CCC(=Cc2ccccc2)CC1	50.2
CC(C)c1cc(CN2CCC(CC(=O)O)CC2)no1	-2.549
CC(=O)N1CCCC1c1ccc(Br)cn1 (stereo not drawn)	-5.926
Cc1cc(NC(=O)N2CCN(c3cccs3)CC2)ccc1C(N)=O	3.823
CCc1c(C(=O)Nc2ccc(F)c(C(=O)NC)c2)cnn1CC(C)C	23.68
CNc1cc(-c2cccc(CN)c2)c2cc[nH]c2n1	80.74
FC(F)(F)c1cc(C2CCCN(c3cnccn3)C2)n2ccnc2n1 (stereo not drawn)	5.193
CCN1CCN(C(=O)c2cc(-c3ccc(C)o3)n[nH]2)[C@H]2CS(=O)(=O)C[C@H]21	-0.2092
CC(=O)Nc1ccc(Oc2cc(C)nc(C3CCCNC3)c2)cc1.Cl (stereo not drawn)	31.88
COC(=O)c1ccc(C(=O)NCc2ccc(Br)cc2)cn1	95.13
COc1cc2nc(NCc3cc(C)on3)nc(N)c2cc1OC	-7.413
O=C(Nc1ccccc1OC1CCOC1)c1ccon1 (stereo not drawn)	-36.9
Cn1cc(-c2cnc(N3CCOCC3)nc2)cc1C(=O)O	44.3
CCN(CCCNC(=O)Nc1ccccc1C(C)C)S(C)(=O)=O	-25.97
CC(C)c1nc(C2CCCN2CCc2ccncc2)no1 (stereo not drawn)	-12.21

Compound	Percent Effect [%]
COCCn1ccc(=O)c(OCC(=O)Nc2cccc(OC)c2)c1C	-5.179
COCCNc1ccc(CC2CCCN(C3CCCC3)C2)nn1 (stereo not drawn)	39.43
CCC(=O)N1CCCCC[C@@H]2[C@@H]1[C@H](c1cccc(F)c1)CN2C	-24.01
CCOC(=O)c1c(NC(=O)C2CCN(C(C)=O)CC2)sc(C)c1CC	0.6351
N#Cc1ncn(CCC(=O)Nc2cc(Cl)ccc2Cl)n1	44.53
Clc1cc(CN2CCCN3CCCC3C2)c2ncccc2c1 (stereo not drawn)	58.38
COc1ccc(-n2cc(CCO)cn2)cc1C	105.1
Cc1noc(C)c1-c1cccc(C2CCN(S(=O)(=O)N(C)C)CC2)n1	42.71
O=C(c1ccoc1)N1CCCn2cnc(COCC3CC3)c2C1	7.498
CCOCC1CCN(C(=O)C(c2ccccc2F)N(C)C)CC1 (stereo not drawn)	28.27
CCNC(=O)c1ccc(NC(=O)N(C)Cc2cccn2C)c(C)c1	26.39
CN1CCN(C(=O)c2nnc3ccc(Cl)cc3n2)CC1	64.7
O=C(CNc1cc(-n2cnnn2)ccc1F)Nc1ccccc1Cl	96.42
CC(C)NC(=O)C1(Cc2ccccc2-c2ccccc2)CCCNC1 (stereo not drawn)	-4.67
CCn1cc(C(=O)NCc2csc(C3CC3)n2)c(C)n1	26.12
COC(=O)N1CC2(CCNCC2)c2cc(Cl)ccc21.Cl	26.9
COc1ccc(CN2CCC(CO)(Cc3ccc(Cl)cc3)CC2)c(O)c1	23.78
CNC(=O)c1cccc(C2CNCCN2C(=O)C2CCNCC2)c1 (stereo not drawn)	0.2477
Cc1ccc(NC2CCN(C(=O)CCc3ccco3)CC2)nn1	9.645
CCc1c(O)nc(SC(C)CC)n(-c2ccccc2)c1=O (stereo not drawn)	96.76
COC(=O)N1CC2=CC(C)(C)COc3ccc(OC)c(c32)C1	31.49
O=C(Nc1ccccc1-c1cccs1)N1CCN(CC(F)F)CC1	-4.883
CCc1nccn1C1CCCN(C(=O)c2csc(COC)n2)C1 (stereo not drawn)	19.86
COc1ccc(CN2CC[C@@H]3[C@H]2CCC(=O)N3c2cnn(C)c2)cc1.O=C(O)C(F)(F)F	-0.7852
COc1cccc(C(=O)N2C[C@@H](c3ccccc3)[C@@H]3NCCCC[C@@H]32)c1	4.696
CN(C)C(=O)C1CN(Cc2ccc(C#N)cc2)c2ccccc2O1 (stereo not drawn)	104.5

Compound	Percent Effect [%]
CN1CCCC(c2cncc(-c3cccc(C(F)(F)F)c3)n2)C1 (stereo not drawn)	51.88
CNc1cc(CCNC(=O)C2CCCC2)nc(-c2ccccn2)n1	52.1
Cc1cccc(CN2C[C@@H]3COC[C@]3(CNC(=O)C3CCC3)C2)c1.O=C(O)C(F)(F)F	0.1331
CCc1csc(CNc2nc3c(s2)c(C)nn3C)n1	-15.98
CCNC(=O)[C@@H]1C[C@@H](NC(=O)c2cc(C)on2)CN1Cc1ccccn1	-5.653
Cc1nc(C(C)N2Cc3ncccc3C2=O)cs1 (stereo not drawn)	12.56
Cn1nccc1-c1ncc(-c2cc(C(=O)O)n(CC3CC3)c2)cn1	-21.93
Cc1ccc(-c2nc(CC(=O)NCC3CCOC3)cs2)o1 (stereo not drawn)	19.26
Cc1nc(C2CCCNC2)nc2c1CCCN2Cc1ccccn1.Cl.Cl (stereo not drawn)	10.21
Cc1cc(NCc2cccc(C#N)c2)ccc1C(=O)N(C)C	22.32
Cc1ccc(CN2CCC3(C2)C(=O)N(CC(N)=O)c2ccccc23)s1 (stereo not drawn)	3.211
Cc1nc(Nc2cnccn2)cc(C2CCN(c3ncccn3)C2)n1 (stereo not drawn)	-14.64
CC1CCC(NS(=O)(=O)CC(=O)NC(C2CC2)C2CC2)CC1 (stereo not drawn)	-19.5
CCc1ccc(C(COC)NC(=O)c2ccc(F)c(NC(C)=O)c2)o1 (stereo not drawn)	-34.26
COc1ccc2c(ccn2CC(=O)N2CCCC2Cn2cccn2)c1 (stereo not drawn)	24.26
CCCC(C)(O)c1cc(C(N)=O)no1 (stereo not drawn)	45.9
CC(C)N1CCOC(c2ccnc(N(C)C)n2)C1 (stereo not drawn)	50.07
CC(Cn1cccn1)NCc1csc2c1CCCC2 (stereo not drawn)	-0.7044
COc1ccc(NC(=O)Cn2nc(C)c(C(C)=O)c2C)cc1	109.6
O=C(NC1CCN(CC2CCCC2)C1)N1CCC(OCC2CC2)CC1 (stereo not drawn)	51.36
Fc1cccnc1O[C@@H]1CN(Cc2ccccn2)[C@@H]2CCCO[C@@H]21.O=C(O)C(F)(F)F.O=C(O)C(F)(F)F	2.355
O=C(c1cc(C2CC2)[nH]n1)N1CCN(Cc2ccc(Cl)cc2)CC1	-11.68
O=C(Cc1ccon1)Nc1cncc(Br)c1O	58.04
COc1cccc2c1OCC(CNc1ccc(C)nn1)C2 (stereo not drawn)	22.84
CCc1nc(CN(C)C(=O)c2cc(CN(CC)CC)c(CC)o2)no1	11.36
